The campaign covered roughly 290,000 compounds. About 1,800 (0.62%) were called active. The sample holds actives, similar compounds and a random draw of the others, so the mix is not that of the screen. A number with no mark means an inactive call. Cut-off read from the data, not from the text of the source: active = inhibition above about 50%; inactive = the rest.
experiment: NOD2 signaling inhibitors, cell-based, luminescence, uHTS, HEK293 (AID 1566); settings: HEK293 NOD2/NF-kB luciferase reporter, at 4 µM, stronger effect = higher value

Row | Structure (SMILES) | inhibition
1 | COc1cccc(C(=O)O/N=C(\C)c2cnccn2)c1 | 4.6%
2 | CCN(CC(=O)Nc1ccc(N2CCOCC2)cc1)C(=O)c1ccc(C#N)cc1 | 0.4%
3 | COc1ccc(N2C(=O)NC3CC2(C)Oc2ccccc23)cc1 (stereo unspecified) | 15.5%
4 | COc1cc(NCc2ccccc2O)c2ncccc2c1 | -106%
5 | O=S(=O)(c1ccc(F)cc1)N1CCN(Cc2ccccn2)CC1 | 8.3%
6 | CC(C)(C)n1nnnc1C(c1ccncc1)N1CCN(c2ccc(O)cc2)CC1 (stereo unspecified) | -4.7%
7 | Cc1cc(C(=O)COC(=O)c2cccnc2Cl)c(C)n1CC1CCCO1 (stereo unspecified) | 55.8% (active)
8 | Cc1ccc[n+](C(C)C(=O)c2ccc(-c3ccccc3)cc2)c1 (stereo unspecified) | 23.2%
9 | Cc1cccc(-n2c(C)cc(C=C3C(=O)c4ccccc4C3=O)c2C)c1 | 57.4% (active)
10 | N#CC12CCCCC1CC1CCCCC1(C#N)N2N (stereo unspecified) | 1.8%
11 | COc1ccc(NC(=S)NCCc2ccccc2)c(C)c1 | 1.7%
12 | Cc1cc(/C=N/Nc2nc(N)ncc2[N+](=O)[O-])c(C)n1-c1cccc(C(F)(F)F)c1 | -78.1%
13 | O=C(COc1ccc(Cl)cc1Cl)Nc1ccccn1 | 62.1% (active)
14 | C/C(=N\NC(N)=S)C1=CCC2C3CC[C@H]4CC(O)CC[C@]4(C)C3CC[C@]12C (stereo partly specified) | 54.6% (active)
15 | COc1ccc(S(=O)(=O)N2CCCCC2)cc1NC(=O)CN(C)C1CCCCC1 | 8%
16 | O=C(CCSCc1cccc(Cl)c1)NCCC1=CCCCC1 | 12.1%
17 | O=C(CN1CCOCC1)N1CCc2ccccc2C(c2ccccc2)C1 (stereo unspecified) | 17%
18 | Clc1ccc(-n2ncc3c(N4CCCCCC4)ncnc32)cc1 | 70.6% (active)
19 | CCCSc1nnc(-c2c[nH]c3ccccc23)n1CC | -33.8%
20 | COc1ccc(O)c(-c2[nH]ncc2C(=O)c2ccccc2C)c1 | 5.8%
21 | CC1CCN(c2ccc(S(=O)(=O)N3CCC(C)CC3)cc2N)CC1 | 50.3% (active)
22 | O=C(NC1CCCc2c1cnn2-c1ccccc1F)c1ccccn1 (stereo unspecified) | -49.8%
23 | Cc1ccc(C(=O)N/C(=C\c2ccc(-c3ccccc3[N+](=O)[O-])o2)C(=O)NCCCN2CCOCC2)cc1 | 38.2%
24 | COc1ccc(NC(=O)COC(=O)C2CC(=O)N(c3ccc(OC(C)C)cc3)C2)cc1 (stereo unspecified) | 6.7%
25 | COc1ccc(/C=C/C(=O)Nc2ccccc2C(F)(F)F)cc1 | -25.4%
26 | Cc1cc(C(=O)N2CCN(Cc3ccccc3)CC2)ccc1[N+](=O)[O-] | 6.4%

Source: PubChem BioAssay AID1566 (Sanford-Burnham Center for Chemical Genomics, 2009)
